# Test results published in PubChem BioAssay (NCI).
# This is part of a sample that, as a whole, favours compounds with a hit. Of some 83,000 tested, about 20% had one in any assay.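 Note: values are percent growth. 100 is the growth of untreated cells, values between 100 and 0 indicate rising inhibition; between -100 and 0 indicates cell death.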 Values without a mark were called inactive. Activity calls are given as the source filed them. The calls were made as follows: active = growth percent below 10; inactive = the rest.
# Test system: HL-60(TB) leukemia
# Assay: NCI-60 one-dose screen, 48 h (100 = growth as untreated, 0 = no growth, -100 = all killed)
# Settings: 10 µM unless noted
row,SMILES,growth
1,COc1ccc(-n2cnc3cc(C(=O)N4CCCCC4)ccc32)cc1,105%
2,O=C(COc1ccc(/C=C2\Cc3ccc(Cl)cc3C2=O)cc1)Nc1nccs1,67.3%
3,CC(=O)OCCC(C)CCC=C(C)C (stereo not given),108%
4,Nc1nc(C(=O)N/N=C/c2ccc(F)cc2)nn1-c1ccc(S(N)(=O)=O)cc1,99.5%
5,CCCC(c1nnnn1C1CCCCC1)N1CCN(C(=O)c2ccco2)CC1 (stereo not given),12.6%
6,COc1ccc2c(c1)c(-c1nonc1-c1cn(C)c3ccc(OC)cc13)cn2C,-1.01% (active)
7,Cc1nc(N/N=C/c2cn(-c3ccccc3)nc2-c2cc3ccccc3oc2=O)sc1N=Nc1ccccc1,89%
8,O=C(CCl)N1c2cccc3cccc(c23)N(C(=O)CCl)C1c1cn(-c2ccccc2)nc1-c1cccc([N+](=O)[O-])c1,27.7%
9,COc1ccc(-c2nc(SCCC(C)C)nc(N/N=C\c3cccc(Cl)c3)c2C#N)cc1,82%
10,CC(C)(C)c1nn(-c2ccccc2)c2c1CC1(CN2Cc2ccc(Cl)cc2)C(=O)c2ccccc2C1=O,90.8%
11,O=c1c2c3c(sc2nc(N/N=C/c2ccc(Br)cc2)n1Cc1ccccc1)CCCC3,71.2%
12,COc1ccc(C2=NN(C(=O)c3cc(OC)c(OC)c(OC)c3)C(c3ccc(C#N)cc3)C2)cc1OC (stereo not given),4.24% (active)
13,COc1ccc2[nH]c(=O)c(CN3CCN(c4nccc(-c5ccc(Cl)cc5)n4)CC3)cc2c1,90.1%
14,CCCOc1ccc2nc(NC(=O)OC)[nH]c2c1,3.05% (active)
15,NS(=O)(=O)c1ccc(NCC(=O)Nc2ccc(-c3nc4ccccc4s3)cc2)cc1,33.4%
16,c1ccc(CNCCNCc2ccccc2)cc1,105%
17,COc1cc2c3c(cccc3c1)C(=O)N(CCN1CCCC1)C2=O,26%
18,COc1ccc(-c2nnc(-c3c(-c4ccccc4)nc4ncccn34)o2)cc1OC,85.5%
19,Nc1ccc2c(c1)C(=O)c1cc(Cl)c(Cl)cc1-2,76.2%
20,CC(=O)c1cccc(N(C)S(=O)(=O)c2ccc(C)cc2)c1,88.8%

row,SMILES,growth
1,CC12CC(C#N)CCC1O2 (stereo not given),101%
2,N#Cc1c(N)n(CCNC(=O)c2ccccc2)c2nc3ccccc3nc12,34.5%
3,Cn1cc(-c2csc(-c3cn(C(=O)OC(C)(C)C)c4ccccc34)n2)c2cccnc21,65.8%
4,O=S(=O)(NCCCNc1nccc(-c2c(-c3cccc(O)c3)nc3occn23)n1)c1ccc(Br)cc1,69.7%
5,CCCCCCCC(=O)SCC/C=C/[C@@H]1CC(=O)NCc2cccc(n2)CN(Cc2ccc(Cl)cc2)CC(=O)N[C@@H](C(C)C)C(=O)O1,13%
6,C=CCN1C(=O)c2ccccc2C1=O,101%
7,Nc1c(C(=O)Nc2cccc(Cl)c2)sc2ncc(Cl)cc12,88.7%
8,CCOC(=O)c1c(C)nc2ccccc2c1/C=C/c1ccc(OC)cc1,83.3%
9,COc1ccc(/C=C/C(=O)NCC(C)O)cc1 (stereo not given),109%
10,CCC(C)CC(N)O (stereo not given),120%
11,CN(C)CCCC(C#N)c1ccccc1 (stereo not given),118%
12,CN1CCN=C1c1ccc(NC(=O)c2ccc(C(=O)Nc3ccc(C4=NCCN4C)cc3)cc2)cc1,91.2%
13,O=c1cc(C(F)(F)F)[nH]c(=S)[nH]1,94.1%
14,COc1ccc2c(CCCC(c3ccccc3)c3ccccc3)c3[n+](cc2c1OC)CCc1cc2c(cc1-3)OCO2,-30.9% (active)
15,CN1CCN(CCOc2ccc(-c3cnc4c(-c5cccc(F)c5F)cnn4c3)cc2)CC1,-49.9% (active)
16,Nc1c(C(=O)Nc2cccc(Cl)c2)sc2ncc(Br)cc12,108%
17,COc1ccc(-c2nc(Cl)c3c(C)nn(-c4ccc(F)cc4)c3n2)cc1,98.3%
18,COc1ccc(CNc2c3ccccc3nc3ccccc23)cc1F,12.9%
19,O=C(/C=C/c1cccc(Cl)c1)c1cccc(OCCCCOc2cccc(C(=O)/C=C/c3cccc(Cl)c3)c2)c1,84.6%
20,O=C1/C(=C\c2cccc3nccnc23)SC(=S)N1CCc1ccc(O)cc1,79.5%
